Over roughly 18,000 sequences, “log2 normalized intensity” has its median near 0.36; the highest 2% begin near 7.3. This is one part of a sample in which the highest values are shown more often than they occur.

The test addresses T1, HNF4alpha8 (COS-7 nuclear extract) (Homo sapiens, UniProt P41235-5 1-452).
T1 sequence: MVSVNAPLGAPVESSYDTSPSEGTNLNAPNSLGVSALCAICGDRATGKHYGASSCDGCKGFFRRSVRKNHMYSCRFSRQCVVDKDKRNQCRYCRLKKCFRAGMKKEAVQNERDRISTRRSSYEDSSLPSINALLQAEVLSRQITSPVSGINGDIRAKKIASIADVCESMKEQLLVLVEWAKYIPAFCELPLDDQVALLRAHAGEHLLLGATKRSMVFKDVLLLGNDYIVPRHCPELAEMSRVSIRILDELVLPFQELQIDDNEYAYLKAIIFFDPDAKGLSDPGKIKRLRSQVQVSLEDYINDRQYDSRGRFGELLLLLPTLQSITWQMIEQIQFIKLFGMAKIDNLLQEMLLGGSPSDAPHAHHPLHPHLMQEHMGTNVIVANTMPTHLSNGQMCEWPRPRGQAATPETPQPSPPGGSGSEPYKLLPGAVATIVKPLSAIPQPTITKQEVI
Briefly: protein-binding microarray; COS-7 nuclear extract on double-stranded Agilent 4x180k PBM; binding buffer, salt, pH and temperature not given in the material; high values mean tight binding. To be noted: chain copies: 2; label: 3' end of strand 1 on the slide; dsDNA, one strand shown. Put shortly: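 Binding signal was defined as the normalized, background-corrected gProcessedSignal reported by Agilent software. It came from nuclear extracts of COS-7 cells transiently transfected with a human HNF4α isoform expression vector, applied to a custom Agilent SurePrint G3 4x180k array. That array held ~44,000 test sequences in quadruplicate as double-stranded ~60-nt oligonucleotides, and bound HNF4α was imaged at 2-µm resolution on an Agilent G2565CA scanner.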
Take “ATTAACTAACCTTTGAACCAGATGGCCCTCGCCTAGGGAGATTAGAGTATCGGTCGA”: the binding signal turned out to be 4.3 log2 normalized intensity.
On to “TGGAATCCAAAGTATTTTCTGTCTAGGTGCGCCTAGGGAGATTAGAGTATCGGTCGA”, for which the binding signal came to 0.637 log2 normalized intensity.
“ATGGTTAAGGTGAAAGTCCGACTTTTAAGAGCCTAGGGAGATTAGAGTATCGGTCGA”: the binding signal amounted to 4.06 log2 normalized intensity.
Under “TCACCTCGCTCCCCTCCTGTCAGTTTATTTGCCTAGGGAGATTAGAGTATCGGTCGA” stands 2.3 log2 normalized intensity.
As for “AGACATCGACCTTTGTGGGCTTCAGACATTGCCTAGGGAGATTAGAGTATCGGTCGA”, the figure is 2.32 log2 normalized intensity; as for “GGGGCCTAGCTTGTAAAGGGTAATCTGCTTGCCTAGGGAGATTAGAGTATCGGTCGA”, -0.484 log2 normalized intensity; as for “GTGACCTTTGCTCCAGTTCCCAATAAGTTGGCCTAGGGAGATTAGAGTATCGGTCGA”, 5.13 log2 normalized intensity.
For “TGAATCCTCTTTGAGTCTGGTGTTCTCTTGGCCTAGGGAGATTAGAGTATCGGTCGA”, the binding signal stood at 1.65 log2 normalized intensity.
On to “CCTGCCTCTCCTCTGAGCTTCATCCTGACCGCCTAGGGAGATTAGAGTATCGGTCGA”, for which the binding signal was determined as 1.7 log2 normalized intensity.
Regarding “GGCCGTGAAGCCGTCCTGTCCTGGACTTTCGCCTAGGGAGATTAGAGTATCGGTCGA”, the binding signal came to 4.47 log2 normalized intensity.
Take “GGTGGGCTGCTCCCAGTGCCCTTTGAACTCGCCTAGGGAGATTAGAGTATCGGTCGA”: the binding signal turned out to be 8.91 log2 normalized intensity.
In the case of “TTTGGCCCCCAGAGCCCCGTGTCTCCCTACGCCTAGGGAGATTAGAGTATCGGTCGA”, the binding signal is 4.89 log2 normalized intensity.
Take “CCACTTTGAATCAGGAGAGCATCTGAGTGTGCCTAGGGAGATTAGAGTATCGGTCGA”: the binding signal is 0.742 log2 normalized intensity.
Turning to “TCACAACCTCCCTTTGAAGGAGCCACTGGTGCCTAGGGAGATTAGAGTATCGGTCGA”, the binding signal worked out at -0.869 log2 normalized intensity.
As for “GTTATCTATGGAACATGGACTTTGAACCTCGCCTAGGGAGATTAGAGTATCGGTCGA”, the figure is 10.9 log2 normalized intensity; as for “GAAGGAGAGTGACCTCTGCTTGAAGGCATTGCCTAGGGAGATTAGAGTATCGGTCGA”, 1.78 log2 normalized intensity.
With “CTGCTTTTGGAATTTGACCTCATTTGCTCCGCCTAGGGAGATTAGAGTATCGGTCGA”, the binding signal came out at 6.52 log2 normalized intensity.
Consider “CCAGTGAGACCCATTTTGGACTTTGACCTCGCCTAGGGAGATTAGAGTATCGGTCGA”, for which the binding signal was 11.8 log2 normalized intensity.
Under “ATATCTGCCTCAGTAGTAGTGAAAAATGAAGCCTAGGGAGATTAGAGTATCGGTCGA” stands 0.637 log2 normalized intensity.
With “TTTTCCACCCTCCCCTCCCCCTCCTCCCCTGCCTAGGGAGATTAGAGTATCGGTCGA”, the binding signal amounted to 7.22 log2 normalized intensity.
With “TCTTATTTACCGAAATGTGGGTGAGGCTGTGCCTAGGGAGATTAGAGTATCGGTCGA”, the binding signal stood at 1.67 log2 normalized intensity.
In the case of “CTCCTGGACTTTGGTCTCATGGGCCTAAACGCCTAGGGAGATTAGAGTATCGGTCGA”, the binding signal is 5.27 log2 normalized intensity.
As for “TTCCTCCCTTGGAATGTGACCTTAGACCCCGCCTAGGGAGATTAGAGTATCGGTCGA”, the binding signal came out at 8.83 log2 normalized intensity.
Consider “TCTGATGCCATGATAAGCAGTGTGGACTTTGCCTAGGGAGATTAGAGTATCGGTCGA”, for which the binding signal was 7.54 log2 normalized intensity.
As for “ATATAAAAACTAACCATACTGAGTGTTGGTGCCTAGGGAGATTAGAGTATCGGTCGA”, the figure is -0.252 log2 normalized intensity; as for “GAGGGTGGGTTCAAAGGTCAGAAAAAGCTGGCCTAGGGAGATTAGAGTATCGGTCGA”, 7.27 log2 normalized intensity; as for “TAATCAGAGCAGGAATTCTGATCTTTGACCGCCTAGGGAGATTAGAGTATCGGTCGA”, 7.96 log2 normalized intensity.
“TATCTTGTGACCTTTGACTCATTATCCCCCGCCTAGGGAGATTAGAGTATCGGTCGA”: the binding signal was 7.09 log2 normalized intensity.
In the case of “TAAGGAGCTGAGTCATAGTGGACTTTGCCTGCCTAGGGAGATTAGAGTATCGGTCGA”, the binding signal amounted to 7.86 log2 normalized intensity.
For the sequence “AAACATCAAGGAAGAGAACTCCCTATCCCCGCCTAGGGAGATTAGAGTATCGGTCGA”, the binding signal is 1.36 log2 normalized intensity.
As for “AAGGCATGGGACCTTTGCCCTTCTTGTTAAGCCTAGGGAGATTAGAGTATCGGTCGA”, the binding signal came to 5.47 log2 normalized intensity.
Take “CGCATCTGAAGATAAGAGAAGTTGCTCTTTGCCTAGGGAGATTAGAGTATCGGTCGA”: the binding signal was found to be 2.63 log2 normalized intensity.
As for “GGCTGATGACCTTTGACTGAGATGGGAGCAGCCTAGGGAGATTAGAGTATCGGTCGA”, the figure is 4.58 log2 normalized intensity; as for “GGGGCGATGCTTCCAAAGTCCACAGTCCCCGCCTAGGGAGATTAGAGTATCGGTCGA”, 3.92 log2 normalized intensity.
As for “TGGGGTATCAGGTGGTGATGGTGGGAGGGAGCCTAGGGAGATTAGAGTATCGGTCGA”, the binding signal worked out at -0.797 log2 normalized intensity.
Take “CATTCTCTAATCAGGTCGCTGCCTGCCCCTGCCTAGGGAGATTAGAGTATCGGTCGA”: the binding signal worked out at 3.39 log2 normalized intensity.
As for “ATGGCCAGCCTTTGGACTTTGAACTGCAACGCCTAGGGAGATTAGAGTATCGGTCGA”, the figure is 10.1 log2 normalized intensity; as for “AAGGGAGAAAGACATGTTTCTAACTGCCCGGCCTAGGGAGATTAGAGTATCGGTCGA”, 0.0984 log2 normalized intensity; as for “CTGTTTGACCAAAGCTACTCATCATGAACTGCCTAGGGAGATTAGAGTATCGGTCGA”, 0.948 log2 normalized intensity.
Consider “TTCTGCCCCTTGCTCCTGCTTGCTGGCTTTGCCTAGGGAGATTAGAGTATCGGTCGA”, for which the binding signal came to 1.35 log2 normalized intensity.
Consider “AGAATGACCAGGAGTTTGGGATCAGACACGGCCTAGGGAGATTAGAGTATCGGTCGA”, for which the binding signal came out at 0.332 log2 normalized intensity.
Take “TTCATTGCACTTTGCCCTCTCTTCAGCACCGCCTAGGGAGATTAGAGTATCGGTCGA”: the binding signal came out at 6.34 log2 normalized intensity.
Take “ATCTTATCAGCAAGGGCATTTGCGTAGGCTGCCTAGGGAGATTAGAGTATCGGTCGA”: the binding signal came out at -0.794 log2 normalized intensity.
As to “ATGCACGTGCTCCAGGAGGGGAGGAGGGTCGCCTAGGGAGATTAGAGTATCGGTCGA”, the binding signal was 3.4 log2 normalized intensity.
For the sequence “ACTGCCATTGATAATTCAGTTTCATTGCACGCCTAGGGAGATTAGAGTATCGGTCGA”, the binding signal was -0.131 log2 normalized intensity.
With “CTTGTGTAATAACGAGACCTTAGCCCTGAAGCCTAGGGAGATTAGAGTATCGGTCGA”, the binding signal amounted to -0.451 log2 normalized intensity.
On to “GAACAAAGGTTGGTGTGAACCAGGGTTAAGGCCTAGGGAGATTAGAGTATCGGTCGA”, for which the binding signal was found to be 1.59 log2 normalized intensity.
“ATGTGACCTTTTGGACCACAGAGTGACCTGGCCTAGGGAGATTAGAGTATCGGTCGA”: the binding signal was determined as 5.66 log2 normalized intensity.
As for “GTGACCTTTGACCTCTGGCCTTTGCAGTTAGCCTAGGGAGATTAGAGTATCGGTCGA”, the binding signal came out at 8.79 log2 normalized intensity.
As for “GGTCTCCTTGCCCCACCCCCCACCCCAGAAGCCTAGGGAGATTAGAGTATCGGTCGA”, the figure is 6.87 log2 normalized intensity; as for “TTCCTTATCTGGAATTCCTCCTCCTGTTTGGCCTAGGGAGATTAGAGTATCGGTCGA”, 0.85 log2 normalized intensity.
For the sequence “TGATGACTTTTGACCCCAGGGGAAACTCCAGCCTAGGGAGATTAGAGTATCGGTCGA”, the binding signal stood at 5.06 log2 normalized intensity.
Take “GACTCATCTCCAAACGAGACTTTGGACTTTGCCTAGGGAGATTAGAGTATCGGTCGA”: the binding signal stood at 9.58 log2 normalized intensity.
“CAGGGTGGGGTCTCGCTGCTTCGGCCTTTGGCCTAGGGAGATTAGAGTATCGGTCGA”: the binding signal worked out at 1.11 log2 normalized intensity.

The values are drawn from PMC10726135, “HNF4α isoforms regulate the circadian balance between carbohydrate and lipid metabolism in the liver”.
